Screening data deposited in PubChem BioAssay by National Center for Advancing Translational Sciences (NCATS).
Tau fluor cs: counter-screen for tau fibril formation inhibitors; tau K18 P301L Alexa594 fluorescence, heparin fibrillization; Potency, µM (series often up to 57.7 µM); 280,000 compounds, 0.93% hits; AID 1463; further: nearly all actives have a fitted effect of over 55% in size
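Human K18 P301L tau (15 uM unlabeled plus 0.24 uM Alexa 594-labeled, final) in 100 mM sodium acetate pH 7 was mixed with compound and 20 uM heparin and incubated 6 hr at 37 C.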
KDM4E inh: JMJD2E (human) inhibition. JMJD2E catalytic domain, FDH-coupled NADH fluorescence (FDH is formaldehyde dehydrogenase). Potency, µM (doses to about 57.1 µM), usual class: inhibitors. 230,000 compounds, 1.6% hits. AID 2147; active means well fitted inhibition curve with a large enough effect, not every such curve was filed as active; inconclusive means small, poorly fitted or top-dose-only effect, or another doubt; inactive means no such curve, though single readings can be large or run the other way; further: nearly all actives have a fitted effect of over 50% in size
RGS12 GoLoco inh: blocks human Gai1 binding to RGS12 GoLoco peptide, red readout; Potency, µM (titrated, usually from 61.6 µM), usual class: inhibitors; P63096; Gai1:RGS12 GoLoco peptide FP, rhodamine, 10 min; 230,000 compounds, 0.44% hits; AID 880; active means well fitted inhibition curve with a large enough effect, not every such curve was filed as active; inactive means no such curve, though single readings can be large or run the other way; further: nearly all actives have a fitted effect of over 30% in size
Target sequence (P63096 whole entry, looked up): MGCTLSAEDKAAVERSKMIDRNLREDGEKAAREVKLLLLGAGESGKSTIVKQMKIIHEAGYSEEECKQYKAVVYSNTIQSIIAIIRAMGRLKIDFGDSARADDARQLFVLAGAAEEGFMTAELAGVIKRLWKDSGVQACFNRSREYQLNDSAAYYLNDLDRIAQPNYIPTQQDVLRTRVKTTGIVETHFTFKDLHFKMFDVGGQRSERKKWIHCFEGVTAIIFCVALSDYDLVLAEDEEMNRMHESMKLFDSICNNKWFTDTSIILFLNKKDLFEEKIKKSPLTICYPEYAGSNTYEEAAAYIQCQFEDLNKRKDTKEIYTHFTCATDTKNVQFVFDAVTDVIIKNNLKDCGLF
Tau fibril ThT: inhibitors of human tau fibril formation, thioflavin T binding; Potency, µM (top dose mostly 57.4 µM), actives largely listed as inhibitors; AID 1460; recombinant tau K18 P301L, heparin-induced fibrillization, ThT fluorescence; P10636; 270,000 compounds, 2.1% hits; further: nearly all actives have a fitted effect of over 55% in size
Target sequence (P10636 561-689 P618L limits assumed): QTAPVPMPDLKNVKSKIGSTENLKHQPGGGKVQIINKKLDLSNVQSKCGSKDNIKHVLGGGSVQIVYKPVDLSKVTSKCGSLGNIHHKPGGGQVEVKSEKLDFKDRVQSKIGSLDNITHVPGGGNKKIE
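ThT emission at 510 nm, taken 1 hr after adding 30 uM dye, quantifies aggregates formed when 20 uM heparin acts on human tau K18 P301L for 6 hr at 37 C.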
Tau FP inhib: inhibitors of human tau fibril formation; P10636; K18 P301L tau heparin fibrillization, Alexa594 FP, 6 h; 280,000 compounds, 0.39% hits; Potency, µM (titrated, usually from 57.7 µM), hits mostly inhibitors; further: nearly all actives have a fitted effect of over 55% in size
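Quantitative HTS format: compounds meet 15 uM recombinant K18 P301L tau and Alexa 594-tau tracer in 100 mM sodium acetate pH 7; 20 uM heparin triggers fibrillization at 37 C over 6 hr; FP gives the signal.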
Numbers stand for hits; - = inactive; ? = inconclusive; . = not tested or not shown; [ ] = dose if it differs, or a comment. Hits are enriched below; roughly 3.4% of the tested compounds scored in any of these assays. Unless noted, the call rests on the fitted dose curve; in most records, active means well fitted curve in the direction sought with a large enough effect; inconclusive means small, poorly fitted or top-dose-only effect, or another doubt; inactive means no such curve, though single readings can be large; an effect the other way counts as inactive or inconclusive.

SMILES	Tau fluor cs	KDM4E inh	RGS12 GoLoco inh	Tau fibril ThT	Tau FP inhib
CN(C)S(=O)(=O)Oc1cccc(C(=O)Nc2ccc(Cl)c(Cl)c2)c1	?	-	-	-	20µM
Nc1ccc2nc(-c3ccccn3)[nH]c2c1	?	?	-	25.1µM	-
CCOC(=O)C1=C(CSc2nc(-c3ccccc3)ccc2C#N)OC(N)=C(C#N)C1c1ccccc1 (centres undefined)	?	-	-	?	-
O=C(N/N=C/c1cn(CCOc2ccccc2)c2ccccc12)c1ccncc1	14µM[quencher]	?	-	?	-
COc1ccc2c(c1)c1c(c(=O)n(-c3ccc(C)cc3)c(=O)n1CC(=O)N1CCCC1)n2C	-	.	.	-	-
Cc1oc(=O)c(NC(=O)c2ccccc2)cc1C(=O)c1ccccc1	-	-	-	25.1µM	?
O=C(C[n+]1cccc(CO)c1)Nc1nc2ccccc2s1	-	10µM	-	-	-
C#CCSc1nc2sc3c(c2c(=O)n1-c1cccc(OC)c1)CCN(C(C)=O)C3	-	.	.	25.1µM	?
O=C(NC1(O)C(=O)c2ccccc2C1=O)c1c(Cl)cccc1Cl	-	?	-	.	?
O=c1nc(N/N=C/c2ccccn2)cn[nH]1	-	10µM	-	-	-
Cc1ccc(C)c(NC(=O)CCc2nc3cccnc3n2Cc2cccs2)c1	-	.	.	-	-
COc1ccc(C2=CC3=C(Br)C(=O)C(C)(OC(=O)C4CCCC4)C(=O)C3=CO2)cc1 (centres undefined)	-	-	-	?	?
COc1ccc(/C=N/Nc2ncnc3sc(C)c(C)c23)cc1	?	-	-	?	?
COc1ccc(-n2nc3cc(C)c(N)c(Br)c3n2)cc1	?	?	-	14.1µM	?
O=C(NC1(O)C(=O)c2ccccc2C1=O)c1ccccc1	-	?	-	2.8µM	?
O=C(COC(=O)c1cc(-c2cccs2)nc2ccccc12)NCc1ccco1	-	?	-	16µM	20µM
COc1cc(SC#N)ccc1N=Cc1c(C)[nH]n(-c2ccc(C)cc2C)c1=O	-	-	-	14µM	?
CC(/C=N/N1CCN(c2ccc(C)cc2)CC1)=C\c1ccccc1	-	-	-	?	?
COc1ccc(Cl)cc1NC(=O)CN1C(=O)CSc2ccc(S(=O)(=O)N3CCCC3)cc21	-	.	.	-	-
COc1ccc(Nc2nnc(SC(C(=O)Nc3ccc(OC)c(Cl)c3)c3ccccc3)s2)cc1 (centres undefined)	7.08µM[quencher]	-	-	-	-
Oc1ccc(N=Nc2nc(-c3ccccc3)c(-c3ccccc3)[nH]2)cc1	11µM[quencher]	-	-	4.5µM	?
Cc1ccc(N(C)S(=O)(=O)c2ccc3[nH]c4c(c3c2)CCCC4)cc1	14µM[quencher]	.	.	-	-
CCC(C)C(=O)Nc1nc(C)c(-c2csc(Nc3ccccc3OC)n2)s1 (centres undefined)	12.6µM[quencher]	-	-	?	-
CN(C)S(=O)(=O)c1cccc(NC(=S)Nc2ccc3cn[nH]c3c2)c1	-	-	-	-	-
Oc1ccc(/C=N/Nc2nc(N3CCCC3)nc(N3CCCC3)n2)cc1O	?	17.8µM	-	?	-
SMILES	Tau fluor cs	KDM4E inh	RGS12 GoLoco inh	Tau fibril ThT	Tau FP inhib
COCCNC(=O)C1CCC(Cn2c(=S)[nH]c3ccccc3c2=O)CC1 (centres undefined)	-	-	-	-	-
Cc1ccc(C=C2C(=O)c3ccccc3C2=O)s1	-	-	-	14µM	-
CCOC(=O)c1ccccc1NC(=O)Cn1cc(C(=O)c2cccc(OC)c2)c(=O)c2ccc(C)nc21	-	.	.	-	-
CCN(CC)S(=O)(=O)c1ccc(N=Nc2c(C)[nH]n(C(N)=S)c2=O)cc1	-	-	-	?	-
COc1cc(NS(=O)(=O)c2ccc3[nH]c4c(c3c2)CCCCCC4)cc(OC)c1	8.9µM[quencher]	.	.	-	-
CCOc1ccc(NC(=O)/C(C#N)=C\c2ccc(-c3ccc(Cl)cc3)o2)cc1	-	.	.	1.4µM	-
Cc1ccc(-n2nc(CO)c(C(=O)NC(C)CCCc3ccccc3)n2)cc1 (centres undefined)	-	.	.	-	-
O=C1c2ccccc2C2=Nc3ccccc3SC(c3cccc(F)c3)C12 (centres undefined)	12.6µM[quencher]	-	-	12.6µM	?
O=C1/C(=C/c2ccncc2)CCC/C1=C\c1ccncc1	-	-	-	5µM	5µM
CN(C)c1ccc2c3c(cccc13)C(=O)N(c1ccccc1)C2=O	-	-	-	-	-
Cc1cc(NC(=O)c2cc(-c3ccco3)on2)n(-c2ccccc2)n1	-	?	-	-	-
CCN(CC)CCOC(=O)c1ccc(NC(=O)c2cn(-c3ccccc3)nc2-c2cccs2)cc1	8.9µM[quencher]	?	-	-	11µM
COc1cccc(C(=O)Nc2cccc(-c3cn4c(C)csc4n3)c2)c1OC	-	.	.	?	-
N#CC1=C2SCN(Cc3ccco3)CN2C(=O)CC1c1c(F)cccc1Cl (centres undefined)	-	?	-	7.08µM	?
Oc1ccc(/C=C/c2nc(-c3ccccc3O)n(-c3ccccc3)n2)cc1	32µM[quencher]	?	-	?	?
COC(=O)C(C)n1nnc2sc(-c3ccccc3)cc2c1=O (centres undefined)	-	?	-	?	-
Cc1cc(=O)n2nc(N3CCC(C(=O)Nc4c(C)cccc4C)CC3)sc2n1	-	.	.	-	-
O=C(CCSCc1cccc(Cl)c1)N1CCN(c2ccc(Cl)cc2)CC1	-	.	.	?	-
COC(=O)N1CCN(c2ccc(Cl)c(Cl)c2)CC1	-	-	-	?	-
CCOC(=O)c1c(C)sc(-c2c(-c3ccccc3)[nH]c3[nH]c(=O)[nH]c(=O)c23)c1O	6.31µM[quencher]	.	.	?	-
CCOc1ccc(NC(=O)CSc2nc(-c3ccccc3)c3cc(OCC)ccc3n2)cc1	-	.	.	-	-
Cc1ccc(/C=C\c2nccc3c2[nH]c2ccccc23)cc1	11.2µM[quencher]	?	-	?	-
Cc1ccc(N2CCN(c3ccc(NCc4nc5ccccc5n4C)cc3)CC2)cc1	?	?	-	2.5µM	-
O=[N+]([O-])c1ccc(N/N=C2\CC3CC=CC23)c([N+](=O)[O-])c1 (centres undefined)	?	-	-	?	-
CCOC(=O)c1cc(-c2ccc(/C=C3/C(=O)NC(=O)C(C#N)=C3C)o2)ccc1Cl	?	?	-	?	-
SMILES	Tau fluor cs	KDM4E inh	RGS12 GoLoco inh	Tau fibril ThT	Tau FP inhib
COc1ccc(C)cc1NC(=O)Nc1cccc(-c2noc(C)n2)c1	?	.	.	?	-
Cc1ccccc1CNC(=O)c1cc2cc(S(=O)(=O)N3CCCCC3)ccc2n1C	-	.	.	-	-
Cn1cccc1-c1nc2ccc(NC(=O)c3cccs3)cc2[nH]1	?	-	-	11.2µM	-
Nc1cc(=O)[nH]c(=S)n1-c1ccccc1	-	-	-	-	-
Cc1c(NC(=O)Nc2ccc(Cl)c(Cl)c2)sc2nc3n(c(=O)c12)CCC(C)CC3 (centres undefined)	?	.	.	-	?
Cc1cc(C)cc(NS(=O)(=O)c2ccc3c(c2)NC(=O)C(C)S3)c1 (centres undefined)	-	.	.	-	-
Cc1cccc(NC(=O)Cn2nc(-c3ccccc3)c3cnc4ccccc4c32)c1	-	.	.	-	-
COc1ccc(-c2nc3cnc(OCc4ccccc4)nc3n(CCC#N)c2=O)cc1	.	.	-	.	.
N#CC(C#N)=C(N)/C(C#N)=C/c1ccc2[nH]ccc2c1	?	.	-	14.1µM	-
CCOC(=O)c1ccc(NC(=O)CN2C(=O)c3cccnc3Sc3ccccc32)cc1	-	.	.	-	-
CCOC(=O)C1CCN(C(=O)c2nn(-c3ccc(C)cc3)c(=O)n(C)c2=O)CC1	-	.	.	-	-
